A selection: hits, their analogues and other compounds. The true share with any hit is near 1.7%.
Measles CPE – protection of cells from measles virus | Measles virus-infected cells, CPE protection, absorbance | protection (pct of control), % at 4 µM | 1.5% of 140,000 active | AID 841; in the data active means protection mostly above about 24%, no sharp cut-off; inactive means mostly below about 26%
LYP inh 2 – inhibitors of human LYP (PTPN22) phosphatase; inhibition, % at 2 µM; Q9Y2R2; 0.21% of 96,000 active; recombinant LYP catalytic domain, DiFMUP fluorescence;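 active means inhibition at 2 µM at or above a set limit, the screen mean plus 3 SD, cut at about 24% in these data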;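 further: 0% = DMSO with enzyme and 100% = enzyme fully blocked by orthovanadate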
PTPN22 act – LYP (human) phosphatase activation; Q9Y2R2; recombinant LYP, DiFMUP fluorescence; 0 = plate median, 100 = signal doubled; activation, % at 2 µM; 0.11% of 96,000 active; AID 697;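 active means activation at 2 µM above a set limit, the mean plus 5 SD, cut at about 37% in these data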
Active calls of the source: *; nt = no result shown.

SMILES	Measles CPE	LYP inh 2	PTPN22 act
NC(=O)c1ccsc1NC(=O)c1cc(=O)c2ccccc2o1	2	nt	nt
O=[N+]([O-])c1ccccc1S(=O)(=O)Oc1ccccc1/C=N/n1cnnc1	8	nt	nt
COC(=O)CSc1nnc(-c2ccc(OC)cc2OC)o1	7	-2	-1
COc1ccc(N(CC(=O)NC(C)C)S(=O)(=O)c2ccc(NC(C)=O)cc2)cc1	9	-7	4
CCCc1cc(=O)oc2c(CN3CCCC3)c(O)ccc12	2	1	-2
COCCN(C(=S)Nc1ccc(OC)cc1)C1CCN(C(C)C)CC1	10	nt	nt
CN(C)C(C)(C)C#CCC(c1ccccc1)c1ccccc1	4	nt	nt
COc1ccc(-n2nc(C(=O)NCC(=O)NCc3ccc(F)cc3)c3ccccc3c2=O)c(OC)c1	87*	-8	5
O=C(NCC(c1cccs1)N1CCOCC1)c1ccc(Br)o1 (stereo not given)	2	1	-2
Cc1ccc(C)c(N2CCN(c3ncnc4c3cnn4-c3ccccc3)CC2)c1	51*	4	-7
COc1ccc(CCNC(=O)COc2ccc(S(=O)(=O)N3CCOCC3)cc2)cc1	1	9	-12
O=C(Nc1nc2c(s1)CCCC2)c1cccs1	6	-3	2
O=C(NCCN1CCc2ccccc2C1)C1CCN(S(=O)(=O)N2CCCCC2)CC1	3	-5	2
COC(=O)C1CCN(c2cc(=O)n(C3CCCCC3)c(=O)[nH]2)CC1	24	1	0
CC(C(=O)N/N=C/c1ccc(N(C)C)c(Br)c1)N(c1ccccc1)S(C)(=O)=O (stereo not given)	14	8	-5
CCOC(=O)N1CCN(CC(O)COC(CC)c2ccccc2)CC1 (stereo not given)	47*	-7	5
COc1ccc(CNC(=O)CN(Cc2ccccc2)C(=O)c2csnn2)cc1	4	8	-8
Cc1cc(C(=O)CSc2nnnn2C)c(C)n1CCc1ccc(Cl)cc1	20	10	-13
Cc1cc(N2CCN(C(=O)c3ccco3)CC2)n2ncnc2n1	3	6	-3
CCOC(=O)N1CCN(CC(O)COc2cc(C)ccc2C(C)C)CC1 (stereo not given)	30*	nt	nt
CNC(=O)c1sc(-c2ccccc2)nc1C	10	-3	4
Cn1c(=O)n(C)c2cc([N+](=O)[O-])c(N3CCN(S(=O)(=O)c4ccc5ccccc5c4)CC3)cc21	33*	0	-2
c1ccc2c(c1)CC(N1CCCCC1)c1ccccc1N2 (stereo not given)	42*	nt	nt
CN(CCO)c1cc(Sc2nc3ccccc3s2)c2nonc2c1[N+](=O)[O-]	11	2	2
O=c1c2ccccc2nnn1CSc1nnc(-c2cccc(S(=O)(=O)N3CCCCC3)c2)o1	7	6	-3
SMILES	Measles CPE	LYP inh 2	PTPN22 act
O=C(O)c1ccccc1Nc1ccc([N+](=O)[O-])cc1	83*	nt	nt
Nc1nc(-c2ccccc2)cc(N2CCCCC2)n1	2	5	-8
COc1cccc(-c2nnc3sc(-c4ccccc4)nn23)c1	6	nt	nt
O=C(Nc1ccccc1N1CCCC1)c1ccco1	21	3	-2
Cc1ccc(NC(=O)c2cccs2)cc1	2	-10	10
O=C(COc1ccc2ccc(=O)oc2c1)Nc1ccc2c(c1)OCCO2	20	2	-3
Cc1sc2ncnc(N/N=C/c3cccc(O)c3)c2c1C	23	nt	nt
CCCCn1c(SCc2ccccn2)nc2c1c(=O)n(C)c(=O)n2C	8	-12	8
Cc1cc(C(=O)Cn2cncn2)c(C)n1CCc1ccc(F)cc1	68*	2	0
c1ccc(-c2ccnc3nc(N4CCN(c5ccccc5)CC4)nn23)cc1	37	-9	13
O=C(Nc1ccccc1)N1CCn2c(nc3ccccc32)C1	48*	0	-1
CCCCCCc1cc2cc(-c3nnc(-c4ccccc4OC)o3)c(=O)oc2cc1O	9	46*	-46
CN(Cc1ccccc1)C(=O)c1cc(-c2ccc(Br)cc2)on1	17	2	2
O=C(Nc1ccccc1SCC1CSc2nc3ccccc3c(=O)n21)c1ccccc1Cl (stereo not given)	4	1	-3
O=C(Cc1cccs1)Nc1nc2c(s1)CCCC2	93*	-5	10
COc1ccc(Br)cc1/C=N/NC(=O)c1ccc(COc2ccc3c(c2)CCC3)o1	24	7	-5
Cc1ccc(S(=O)(=O)/N=C2\C(=O)c3ccccc3C([O-])=C2n2cc[n+](CCC(C)C)c2)cc1	27	-8	10
COC(=O)C1CCN(S(=O)(=O)c2ccc(OC)cc2)CC1	8	5	-4
Cc1ccc(CC2SC(=Nc3ccccc3)N(c3ccccc3)C2=O)cc1 (stereo not given)	5	nt	nt
CCc1ccccc1NC(=O)CSc1nnc(Cn2cnc3ccccc32)o1	13	2	-3
Cc1ccc(C)c2c3c([nH]c12)-c1nonc1CC3	74*	-2	4
CS(=O)(=O)N1CCc2cc(-c3csc(NC(=O)Cc4ccccc4)n3)ccc21	118*	0	0
CCCC(=O)Nc1ccc2oc(-c3ccncc3)nc2c1	37*	9	-9
COc1ccc(CCNS(=O)(=O)c2ccc3c(c2)CC(C)N3C(C)=O)cc1OC (stereo not given)	38*	-3	0
O=C1C2C(C(=O)N1CCc1ccccc1)C1C=CC2C12CC2 (stereo not given)	10	45*	-44
SMILES	Measles CPE	LYP inh 2	PTPN22 act
COC(=O)C1CCN(C(=O)c2ccccc2Oc2ccccc2)CC1	13	-10	10
CS/C(=N/S(=O)(=O)c1ccc(C)cc1)c1ccccc1	18*	nt	nt
CCOC(=O)c1c(-c2ccc(C)cc2)csc1NC(=S)NC(=O)c1ccccc1	21	-14	12
COc1cccc(/C=N/NC(=O)c2ccc(COc3ccc(Cl)cc3Cl)o2)c1	52*	5	-1
O=C(O)c1ccccc1Nc1ccccc1C(=O)O	4	3	-5
CCCC(=O)NC1C2CC3CC(C2)CC1C3 (stereo not given)	7	-8	12
O=C(COc1ccccc1C(=O)N/N=C\c1ccc(O)c(O)c1)N/N=C/c1ccc(O)c(O)c1	6	32*	-28
Cc1ccc(SC(C)C(=O)NCc2cccnc2)cc1 (stereo not given)	5	5	-3
Cc1ccc(S(=O)(=O)N2CCN(c3cc4c(cc3[N+](=O)[O-])n(C)c(=O)n4C)CC2)cc1	3	5	-7
CCC1SC2=NC(C)=C(C(=O)OCCOC)C(/C=C/c3ccccc3OC)N2C1=O (stereo not given)	54*	0	-3
Cc1c(Br)cc(C(=O)NCc2ccco2)c(C)c1C	103*	nt	nt
CC(=O)Nc1ccc(NC(=O)CSc2nc3ccccc3o2)cc1	5	nt	nt
O=C(Nc1ccc(N2CCCC2)c(Cl)c1)c1ccc2c(c1)OCCO2	15	-14	13
O=C(N/N=C/c1ccc2ccccc2c1)c1ccc(COc2ccc3c(c2)CCC3)o1	11	33*	-31
CCOC(=O)N1CCN(CC(O)COc2ccccc2C(C)CC)CC1 (stereo not given)	4	11	-12

Screens: PubChem, several laboratories
